Laboratory results as given in PubChem BioAssay (EPA / NIEHS).
The source made the active and inactive calls. How the source made its calls: active means hit-call score of the fitted dose curve at least 0.9, where 1 is the maximum; inactive means score below 0.9.

Assay: ATG_TGFb_CIS: Attagene CIS-FACTORIAL HepG2 Assay for human Transforming Growth Factor (TGF) (AID 2282967)
Settings: HepG2 Attagene CIS TGFb reporter, mRNA transcription; actives raise or lower the signal
Protocol: ATG_CIS is a cell-based, multiplexed-readout assay that uses HepG2, a human liver cell line, with measurements taken at 24 hours after chemical dosing in a 24-well plate.ATG_TGFb_CIS is one of 52 assay component(s) measured or calculated from the ATG_CIS assay. It is designed to make measurements of mRNA induction, a form of inducible reporter, as detected with fluorescence intensity signals by Reverse transcription polymerase chain reaction (RT-PCR) and Capillary electrophoresis technology.Data from the assay component ATG_TGFb_CIS was analyzed into 1 assay endpoint. This assay endpoint, ATG_TGFb_CIS, was analyzed with bidirectional fitting relative to DMSO as the negative control and baseline of activity. Using a type of inducible reporter, measures of mRNA for gain or loss-of-signal activity can be used to understand the reporter gene at the transcription factor-level as they relate to the gene TGFB1. Furthermore, this assay endpoint can be referred to as a primary readout, because this assay has produced multiple assay endpoints where this one serves a reporter gene function. To generalize the intended target to other relatable targets, this assay endpoint is annotated to the growth factor intended target family, where the subfamily is transforming growth factor beta.
Human liver HepG2 cells are transiently transfected with multiple reporter transcription units (MRTUs) in 6-well plates using FuGene 6 reagent (Roche; 3 ml FuGene/1 mg DNA). The MRTU constructs are regulated by a cis-regulating element (promoter). […] A major difference between the CIS and TRANS system is that in CIS activities of endogenous TFs are measured, whereas the TRANS assay evaluates changes in activities of exogenous, chimeric NR-Gal4 proteins. […] At the end of 24 hour incubation, total RNA was isolated using TriZol reagent (Invitrogen). The isolated RNA is then reverse-transcribed using oligo(dT) primer and Mo-MLV reverse transcriptase (Invitrogen) with DNAse I (Ambion) treatment for 30 min. The one-tenth of the produced cDNA was amplified by PCR using Taq DNA polymerase (Invitrogen) and two reporter sequence-specific primers. The PCR products were fluorescently labeled by primer extension with 6-arboxyfluorescein (6-FAM) 5'-labeled reporter sequence-specific primer (2 min at 95 C, 20 s at 68 C and 10 min at 72 C) and these products were digested with 5U of HpaI (New England Biolabs) for 2h at 37 C. The fragments were purified using Qiaquick PCR columns (Qiagen), analyzed on an ABI 3130xL genetic analyzer (Applied Biosystems) with peak positions identified by using a set of X-rhodamine (ROX)-labeled MapMarker1000 molecular weight standards (BioVentures). The raw capillary electrophoresis data was processed using Attagraph software (Attagene).
In the case of `CC/C=C\CCOC(C)OCC` (stereo not given), the outcome is reported as “inactive”. For `CCCc1ccc(N)cc1`, the outcome was “inactive”. In the case of `CCCCCC1C(=O)CCC1CC(=O)OC` (stereo not given), the outcome is reported as “inactive”. With `CCCC(O)C(CC)CO` (stereo not given) the outcome was “inactive”. With `CC(O)COCC(C)O` (stereo not given) the outcome was “inactive”. In the case of `CCCCC/C=C\C=C\C(=O)OCC`, the AC50 is reported as 74.2 µM (active). In the case of `CC/C(=C(\c1ccccc1)c1ccc(OCCN(C)C)cc1)c1ccccc1`, the outcome is reported as “inactive”. With `CC(C)N(c1ccccc1)C(C)C` the outcome was “inactive”. With `CC(C)OB(OC(C)C)OC(C)C` the outcome was “inactive”. In the case of `CCOC(=O)CCCCCCCCC(=O)OCC`, the outcome is reported as “inactive”. With `NNC(=O)OCc1ccccc1` the outcome was “inactive”. With `CC(C)(O)C(=O)c1ccc(OCCO)cc1` the outcome was “inactive”. For `NC(=O)c1c(Cl)cccc1Cl`, the outcome was “inactive”. With `c1ccc(Cc2ccccc2)cc1` the outcome was “inactive”. With `CC(C)(CO)CO` the outcome was “inactive”. In the case of `Brc1cc(Br)cc(Br)c1`, the AC50 is reported as 100 µM (active). For `CC(=O)OC/C=C(C)/C=C/C=C(C)/C=C/C1=C(C)CCCC1(C)C`, the AC50 was 1.23 µM (active). In the case of `COC(=O)C(C)Oc1ccc(Oc2ncc(C(F)(F)F)cc2Cl)cc1` (stereo not given), the AC50 is reported as 133 µM (active). In the case of `CCC(CC)CO`, the outcome is reported as “inactive”. In the case of `CC(C)COC(=O)c1ccccc1`, the outcome is reported as “inactive”. For `CC1=CC[C@@H]2C[C@H]1C2(C)C`, the outcome was “inactive”. With `CCCO` the outcome was “inactive”. With `CN1CCc2cccc3c2[C@H]1Cc1ccc(O)c(O)c1-3` the outcome was “inactive”. With `O=C1OC2(c3ccc(O)cc3Oc3cc(O)ccc32)c2ccccc21` the outcome was “inactive”. In the case of `C=CCOCC(O)CO` (stereo not given), the outcome is reported as “inactive”. For `CCCCCCCCCOS(=O)(=O)O`, the outcome was “inactive”. With `C=C(C)CCCC(C)CCO` (stereo not given) the outcome was “inactive”. For `[Na+]`, the outcome was “inactive”. In the case of `CC1=CC(C)C(C=O)C(C)C1` (stereo not given) (tested in a mixture with another compound), the outcome is reported as “inactive”. For `Nc1ccc(O)c(N)c1`, the outcome was “inactive”. In the case of `O=C(O)CS`, the outcome is reported as “inactive”. With `CCCCCC(=O)O[C@]1(C(C)=O)CC[C@H]2[C@@H]3CCC4=CC(=O)CC[C@]4(C)[C@H]3CC[C@@]21C` the outcome was “inactive”. For `CCC(=O)OC/C=C(\C)CCC=C(C)C`, the outcome was “inactive”. With `CC(O)CN` (stereo not given) the outcome was “inactive”. With `CCC(=O)OC(C)(C)C1CC=C(C)CC1` (stereo not given) the outcome was “inactive”. In the case of `O=C(O)C1=NN(c2ccc(S(=O)(=O)O)cc2)C(=O)C1`, the outcome is reported as “inactive”. With `Cc1cc(N)n(-c2ccccc2)n1` the outcome was “inactive”. For `CNC(=C[N+](=O)[O-])NCCSCc1ccc(CN(C)C)o1`, the outcome was “inactive”. With `CC(=O)CCC=C(C)CCC=C(C)C` the outcome was “inactive”. For `NC(=O)c1cccnc1`, the outcome was “inactive”.
